# Where “and” joins values, the source holds several entries; their conditions need not be identical. Equal values may be shown once. Calls of active or inactive are those of the source. Rule as the data show it, unless noted: active = inhibition above about 80%; inactive = the rest.
# Legend:
# [1] = Wnt pathway potentiators raising nuclear beta-catenin – imaging, WNT3A-conditioned medium, mouse C2C12, NPC library, primary screen (AID 1117326; in the data active = nuclear beta-catenin stimulation mostly above about 4.2%, no sharp cut-off; inactive = mostly below about 10%); settings: stronger effect = higher value
# [2] = stimulators of insulin release from INS-1E, primary screen, cell-based, 5 mM glucose, NPC library (AID 1117329;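 active = compound raises insulin release from rat beta cells at 5 mM glucose, no numeric limit stated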); settings: rat INS-1E insulin secretion, at 10 µM, stronger effect = higher value
# [3] = growth inhibition of GSK3B-pretreated HCT116 cells – cell-based, CellTiter-Glo, 0.2 to 20 µM (AID 1117336;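 active = compounds lowering colon cancer cell viability after pretreatment blocking the GSK3B kinase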); settings: HCT116 viability after GSK3B inhibitor, at 20 µM, stronger effect = higher value
# [4] = inhibition of endothelial tube formation, primary screen, imaging, VEGF stimulated, CD31 staining, tube area, NPC library (AID 1117340;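 active = compound that reduces growth-factor-driven endothelial tube area in a mixed cell culture, no cutoff stated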); settings: VEGF-stimulated ADSC/ECFC co-culture, at 10 µM, stronger effect = higher value
# [5] = GLP1 release stimulators, primary, NCI-H716, NPC library (AID 1117341;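 active = compound raises GLP1 secretion from the human gut endocrine cells, with no numeric limit stated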); settings: NCI-H716 cells, at 10 µM, stronger effect = higher value
# [6] = HCT116 colon cancer cell growth inhibition, primary screen, CellTiter-Glo luminescence, NPC library (AID 1117342;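 active = compounds that lower survival of HCT116 colon cancer cells in the luminescence readout, no numeric limit stated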); settings: at 20 µM (top of the series)
# [7] = reduced SW480 viability measured with CellTiter-Glo, NPC library, primary (AID 1117343;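 active = compounds that lower viability of the colon cancer cells in the luminescence readout, with no numeric limit stated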); settings: CellTiter-Glo luminescence; at 20 µM (top of the series) unless noted
# [8] = NPC library primary testing for decreased DLD-1 cell viability via CellTiter-Glo (AID 1117346;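 active = compounds that lower survival of DLD-1 colon cancer cells in the luminescence readout, no cutoff given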); settings: DLD-1 viability, CellTiter-Glo luminescence; at 20 µM (top of the series)
# [9] = EMT-state selective cytotoxicity in co-culture – imaging, PC-3E GFP, TEM4-18 mCherry, primary screen (AID 1345086;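 active = compounds killing one labelled cell type while sparing the other, by normalised counts and ratio limits, not self-fluorescent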;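 as to all read-outs here: cells exposed to compound for 72 h before imaging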;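 as to red/green cell ratio (normalised): normalised mesenchymal count divided by normalised epithelial count so high means epithelial killing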); settings: PC-3E GFP / TEM4-18 mCherry co-culture, imaging cell counts, at 1 µM; for red/green cell ratio (normalised): actives lie on both sides, counts scaled to control wells, 1 = unselective
# [10] = viability loss with induced miR-34 in A549 – imaging, A549 dox-inducible miR-34, nuclei and caspase counts, primary screen (AID 1347080;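 active = compounds whose cell count with miR-34 switched on is under 0.7 times the count with it off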); settings: A549 miR-34 inducible, Hoechst nuclei count, 48 h
# [11] = MELAS cybrid and Rieske KO viability enhancers – cell-based, MELAS cybrids, Rieske KO mouse fibroblasts, CellTiter-Glo, primary screen (AID 1508586;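 active = mean z-score across replicates of 1.96 or higher in either the MELAS or the Rieske mutant cell line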;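 also: z relative to plate mean and SD of compound and empty wells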); settings: low glucose
# [12] = biological target: NAD(+) hydrolase SARM1 (Homo sapiens) (UniProt Q6SZW1); experiment: blocking NAD cleavage by SARM1 SAM-TIR – cell lysate, NAD-Glo luminescence (AID 1508614;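 active = compound whose remaining NAD level is above about 45 nM, limit read from the data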;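 also: higher remaining NAD means stronger inhibition of SARM1 NADase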); settings: SAM-TIR HEK293T lysate NADase, at 1 µM, stronger effect = higher value
# [13] = growth inhibition, single agent or in combination, cell-based, chromothripsis tumors, cisplatin or BGB combos (AID 1671449); settings: LFS_MB_P medulloblastoma cells;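 also: cells exposed for 96 hours; 0% = vehicle DMSO and 100% = killing by high DMSO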
# [14] = growth inhibition, single agent and combos, cell-based, chromothripsis tumors, cisplatin or BGB combos (AID 1671450); settings: HDN33 neuroblastoma cells, stronger effect = higher value;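 also: cells exposed to compound for four days; 0% = vehicle DMSO and 100% = cell killing by high DMSO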
# [15] = growth inhibition, single agents and combos, ICB984, cell-based, cisplatin or BGB combos, synergistic combos for chromothripsis tumors (AID 1671451; call rule not given here;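 also: cells exposed for 96 hours before readout; 0% = vehicle DMSO and 100% = killing by high DMSO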); settings: ICB984 medulloblastoma cells, drug combinations, stronger effect = higher value
# [16] = growth inhibition, single agents and combos, HTB85, cell-based, BGB or cisplatin IC20 combos, synergistic combos for chromothripsis tumors (AID 1671453); settings: HTB85 osteosarcoma cells, drug combinations, stronger effect = higher value;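 also: cells exposed for 96 hours before readout; 0% = vehicle DMSO and 100% = high DMSO killing control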
# [17] = growth inhibition, MDA-MB-436, cell-based, BGB or cisplatin combos, synergistic combos for chromothripsis tumors (AID 1671458; call rule not given here;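 also: cells exposed for 96 hours; 0% = vehicle DMSO and 100% = killing by high DMSO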); settings: MDA-MB-436 breast carcinoma growth inhibition, drug combinations, stronger effect = higher value
# [18] = P. berghei load reduction in hepatocytes – cell-based, HepG2, luciferase luminescence, HepG2 viability, primary screen (AID 624349; in the data active = parasite load remaining mostly below about 12%, no sharp cut-off; inactive = mostly above about 10%;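 also: 100% = mean of DMSO negative control wells on the same plate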); settings: P. berghei liver stage in HepG2, luciferase luminescence, concentration not given here; parasite load remaining: stronger effect = lower value; viability: measured here: HepG2 viability without parasites
# [19] = measured here: epithelial PC-3E GFP cell survival
# [20] = measured here: mesenchymal TEM4-18 mCherry cell survival
# [21] = stronger effect = lower value, cell number ratio, induced over uninduced
# [22] = measured here: relative caspase fold change +Dox/-Dox
# [23] = measured here: total cells with miR-34 induction, stronger effect = lower value
# [24] = measured here: total cells without miR-34 induction
# Chain of NAD(+) hydrolase SARM1 (Homo sapiens) (Q6SZW1 whole entry, looked up): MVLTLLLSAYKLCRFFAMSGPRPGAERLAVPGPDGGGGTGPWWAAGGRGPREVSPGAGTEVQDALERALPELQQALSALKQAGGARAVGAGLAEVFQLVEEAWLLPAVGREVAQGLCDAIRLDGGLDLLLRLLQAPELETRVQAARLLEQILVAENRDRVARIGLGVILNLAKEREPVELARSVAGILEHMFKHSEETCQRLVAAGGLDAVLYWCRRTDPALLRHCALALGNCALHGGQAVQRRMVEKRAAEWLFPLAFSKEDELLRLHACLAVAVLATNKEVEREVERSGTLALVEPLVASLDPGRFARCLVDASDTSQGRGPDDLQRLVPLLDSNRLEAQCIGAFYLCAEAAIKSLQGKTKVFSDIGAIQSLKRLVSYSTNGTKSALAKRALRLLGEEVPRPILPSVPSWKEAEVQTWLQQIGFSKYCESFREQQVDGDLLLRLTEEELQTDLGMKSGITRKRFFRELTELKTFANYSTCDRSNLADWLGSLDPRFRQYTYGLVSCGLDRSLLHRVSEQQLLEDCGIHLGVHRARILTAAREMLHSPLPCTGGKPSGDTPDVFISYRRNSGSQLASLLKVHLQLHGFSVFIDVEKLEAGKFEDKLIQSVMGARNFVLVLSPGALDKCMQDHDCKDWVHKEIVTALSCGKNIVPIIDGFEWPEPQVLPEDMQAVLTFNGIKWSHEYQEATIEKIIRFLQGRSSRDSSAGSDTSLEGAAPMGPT
smiles,measurement,setting,value
CC(O)CN(CCN(CC(C)O)CC(C)O)CC(C)O (stereo not given),nuclear beta-catenin stimulation,[1]; at 10 µM,2% (inactive)
same,nuclear beta-catenin stimulation,"[1]; stimulation, at 2 µM",2.5%
same,insulin secretion stimulation,[2],0.5% (inactive)
same,viability decrease,[3],-38.9% (inactive)
same,tube area decrease,[4],5.2% (inactive)
same,GLP1 secretion stimulation,[5],-4.1% (inactive)
same,inhibition of viability,[6],3.07% (inactive)
same,viability decrease (inhibition),[7],18.9% (inactive)
same,viability decrease (inhibition),[8],-3.8% (inactive)
same,red/green cell ratio (normalised),[9],1.23 (inactive)
same,normalised cell number,[9]; [19],0.98
same,normalised cell number,[9]; [20],1.2
same,fold change,[10]; [21],1.01 (inactive)
same,fold change,[10]; [22],0.821
same,cell count,[10]; [23],9510
same,cell count,[10]; [24],9380
O=C(O)c1cc(=O)[nH]c(=O)[nH]1,nuclear beta-catenin stimulation,[1]; at 10 µM,2.7% (inactive)
same,nuclear beta-catenin stimulation,"[1]; stimulation, at 2 µM",1.2%
same,insulin secretion stimulation,[2],-0.7% (inactive)
same,viability decrease,[3],0.3% (inactive)
same,tube area decrease,[4],-4.9% (inactive)
same,GLP1 secretion stimulation,[5],2.6% (inactive)
same,inhibition of viability,[6],1.8% (inactive)
same,viability decrease (inhibition),[7],18.7% (inactive)
same,viability decrease (inhibition),[8],0.25% (inactive)
same,red/green cell ratio (normalised),[9],0.81 (inactive)
same,normalised cell number,[9]; [19],1.22
same,normalised cell number,[9]; [20],0.99
same,fold change,[10]; [21],0.909 (inactive) and 0.91 (inactive)
same,fold change,[10]; [22],0.683 and 0.794
same,cell count,[10]; [23],8860 and 8140
same,cell count,[10]; [24],9750 and 8950
same,z-score,"[11]; MELAS cybrid survival, CellTiter-Glo 48 h, stronger effect = higher value",-0.414 (inactive)
same,z-score,"[11]; Rieske KO mouse fibroblast survival, CellTiter-Glo 72 h",-0.146
same,remaining NAD,[12],10 nM (inactive)
same,inhibition,"[13]; at 0.5 µM, stronger effect = higher value",-14.8% (inactive) and 6.04% (inactive)
same,inhibition,"[13]; measured here: combination with BGB IC20, at 0.005 µM",-3.6% and -6.88%
same,inhibition,"[13]; measured here: combination with BGB IC40, at 0.005 µM",28.3% and -31.4%
same,inhibition,"[13]; measured here: combination with BGB IC40, at 0.05 µM",-7.85% and -7.79%
same,inhibition,"[13]; measured here: combination with cisplatin, at 0.5 µM, stronger effect = higher value",-24.1% and -4.55%
same,inhibition,"[13]; measured here: combination with cisplatin, at 5 µM, stronger effect = higher value",-5.53% and -40.7%
same,inhibition,"[14]; BGB combo, at 5 µM",13.5% and -51.1%
same,inhibition,[14]; at 0.5 µM,15.1% (inactive) and -24.6% (inactive)
same,inhibition,"[14]; cisplatin combo, at 5 µM",14.4% and -17.2%
same,inhibition,"[14]; measured here: with BGB IC20 combination, at 0.5 µM",10.5% and -14.2%
same,inhibition,"[14]; measured here: with cisplatin IC20 combination, at 0.5 µM",24.7% and -33.5%
same,inhibition,"[14]; single agent, at 5 µM",12.4% and -40.1%
same,inhibition,"[15]; BGB IC20 combo, at 0.005 µM",-7.3% and -18.5%
same,inhibition,"[15]; BGB IC40 combo, at 0.005 µM",-15.2% and -60.1%
same,inhibition,"[15]; BGB IC40 combo, at 0.05 µM",9.75% and -38.4%
same,inhibition,[15]; at 0.5 µM,7.77% (inactive) and -27.4% (inactive)
same,inhibition,"[15]; cisplatin combo, at 0.05 µM",9.75% and -43.9%
same,inhibition,"[15]; cisplatin combo, at 0.5 µM",-1.72% and -34.4%
same,inhibition,"[15]; cisplatin combo, at 5 µM",27.1% and -45.2%
same,inhibition,"[15]; measured here: 5 uM single agent, at 5 µM",8.32% and 10.3%
same,inhibition,[16]; at 0.5 µM,5.03% (inactive) and -15.1% (inactive)
same,inhibition,"[16]; measured here: with BGB IC20, at 0.5 µM",-2.41% and -19.2%
same,inhibition,"[16]; measured here: with BGB IC20, at 5 µM",15.1% and -5.19%
same,inhibition,"[16]; measured here: with cisplatin IC20, at 0.5 µM",6.2% and -21.8%
same,inhibition,"[16]; measured here: with cisplatin IC20, at 5 µM",13% and -19.1%
same,inhibition,"[16]; single agent, at 5 µM",16% and -13.4%
same,inhibition,[17]; at 0.5 µM,2.87% (inactive) and -29.1% (inactive)
same,inhibition,"[17]; measured here: BGB combination, at 0.5 µM",7.16% and -31.6%
same,inhibition,"[17]; measured here: BGB combination, at 5 µM",4.32% and -38.3%
same,inhibition,"[17]; measured here: cisplatin combination, at 0.5 µM",-8.53% and -32.8%
same,inhibition,"[17]; measured here: cisplatin combination, at 5 µM",21.8% and -35.6%
CCCCCCCCCCCCCCCCCCCCCCO,parasite load remaining,[18],85.5% (inactive)
same,viability,[18],109%
same,nuclear beta-catenin stimulation,[1]; at 10 µM,3.4% (inactive)
same,nuclear beta-catenin stimulation,"[1]; stimulation, at 2 µM",2.9%
same,insulin secretion stimulation,[2],-2.5% (inactive)
same,viability decrease,[3],-7.2% (inactive)
same,tube area decrease,[4],-8.1% (inactive)
same,GLP1 secretion stimulation,[5],1.1% (inactive)
same,inhibition of viability,[6],-36.7% (inactive)
same,viability decrease (inhibition),[7],16.6% (inactive)
same,viability decrease (inhibition),[8],7.8% (inactive)
same,red/green cell ratio (normalised),[9],1.1 (inactive)
same,normalised cell number,[9]; [19],0.99
same,normalised cell number,[9]; [20],1.09
same,fold change,[10]; [21],0.841 (inactive)
same,fold change,[10]; [22],5.17
same,cell count,[10]; [23],10500
same,cell count,[10]; [24],12500
same,remaining NAD,[12],10 nM (inactive)

# Source: PubChem BioAssay
